These results are taken from PubChem BioAssay (NCI).

Some test systems named below: RPMI-8226 leukemia; OVCAR-8 ovarian; OVCAR-5 ovarian; OVCAR-4 ovarian; SK-OV-3 ovarian; OVCAR-3 ovarian; HS 578T breast; NCI/ADR-RES ovarian; IGROV1 ovarian.
Common to all, as to experiment: NCI-60 one-dose screen, 48 h (100 = growth as untreated, 0 = no growth, -100 = all killed)
Conditions in all cases: 10 µM unless noted

The panel holds about 83,000 compounds, 20% with a hit somewhere; the sample as a whole holds those more often.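 Treatment: one concentration, 48 hours, 96-well format. Scoring: percent growth, with anything below 10 considered active.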 Values without a mark were called inactive. Active and inactive are the calls of the source.

As to `Cc1[nH]n(-c2cccc(Cl)c2)c(=O)c1/C=C1\C=Nc2ccc(Br)cc21`, the growth is 14.1% with RPMI-8226 leukemia; 9.67% (active) in the assay on OVCAR-8 ovarian; 30.5% with OVCAR-5 ovarian; -89.9% (active) in the assay on OVCAR-4 ovarian; -25% (active) with SK-OV-3 ovarian; -47.2% (active) with OVCAR-3 ovarian. Further, the growth is 0.668% (active) in the assay on HS 578T breast and 16.3% with NCI/ADR-RES ovarian.

For `CS(=O)(=O)OCCN(CCOS(C)(=O)=O)c1ccc(/C=N/Nc2ccc([N+](=O)[O-])cc2[N+](=O)[O-])cc1`, the growth is 82.3% with RPMI-8226 leukemia; 76.4% in the assay with OVCAR-8 ovarian; 97.8% in the assay on OVCAR-5 ovarian; 93.1% in the assay with OVCAR-4 ovarian; 101% with SK-OV-3 ovarian; 107% in the assay with OVCAR-3 ovarian. In the assay on NCI/ADR-RES ovarian, the growth was 73%.

As to `O=S(=O)(c1cccc(NC2=Nc3cccc4cccc2c34)c1)N1CCCC1`, the growth was 48.8% with RPMI-8226 leukemia; 83.7% with OVCAR-8 ovarian; 100% in the assay on OVCAR-5 ovarian; 46.9% in the assay on OVCAR-4 ovarian; 84.1% in the assay with SK-OV-3 ovarian; 80% in the assay on IGROV1 ovarian. Also, the growth was 84.3% in the assay with OVCAR-3 ovarian, 76.8% in the assay with HS 578T breast and 66% with NCI/ADR-RES ovarian.

For the compound `CCNNC(=O)[C@@H]1[C@H](c2cc(OC)c(OC)c(OC)c2)c2cc3c(cc2[C@H](O)[C@H]1CO)OCO3`, the growth in the assay with RPMI-8226 leukemia is 32.8%; in the assay with OVCAR-8 ovarian, -13.3% (active); in the assay on OVCAR-5 ovarian, 33.6%; in the assay on OVCAR-4 ovarian it was 35.2%; in the assay on SK-OV-3 ovarian it was 1.47% (active); in the assay on IGROV1 ovarian, 20.8%. The figures for the growth in the assay with OVCAR-3 ovarian, with HS 578T breast and in the assay with NCI/ADR-RES ovarian were -47.8% (active), 23.1% and -13.7% (active), respectively.

Consider `[O-][n+]1ccccc1CCN(O)CCc1cccc[n+]1[O-]`, for which the growth was 102% in the assay on RPMI-8226 leukemia; 101% in the assay on OVCAR-8 ovarian; 97.7% in the assay with OVCAR-5 ovarian; 107% with OVCAR-4 ovarian; 101% with SK-OV-3 ovarian; 106% in the assay on IGROV1 ovarian. The growth in the assay with HS 578T breast is 94.5%; with NCI/ADR-RES ovarian, 99.8%.

Take `C(=N\Nc1ncc(-c2cc3cc4c(cc3o2)OCO4)s1)/c1c[nH]c2ccccc12`: the growth in the assay on RPMI-8226 leukemia was -22.4% (active); with OVCAR-8 ovarian, -12.1% (active); in the assay on OVCAR-5 ovarian it was 9.56% (active); in the assay with OVCAR-4 ovarian, -12.9% (active); in the assay with IGROV1 ovarian, -43.8% (active); with OVCAR-3 ovarian it was -44.4% (active). The figures for the growth with HS 578T breast and in the assay with NCI/ADR-RES ovarian were -6.98% (active) and 10.7%, respectively.

For `Cn1ncc2c(Nc3ccccc3Cl)nc(Cl)nc21`, the growth is 62.1% in the assay with RPMI-8226 leukemia; 113% in the assay on OVCAR-8 ovarian; 96.4% with OVCAR-5 ovarian; 96.3% with OVCAR-4 ovarian; 104% with SK-OV-3 ovarian; 164% with OVCAR-3 ovarian. Besides, the values for the growth in the assay with HS 578T breast and in the assay with NCI/ADR-RES ovarian were 136% and 100%, respectively.

Regarding `COc1ccc(OC)c(/C=C/[C@H]2O[C@@H](C)[C@H](O)[C@@H]2O)c1`, the growth was 95.3% with RPMI-8226 leukemia; 109% in the assay with OVCAR-8 ovarian; 112% with OVCAR-5 ovarian; 125% with OVCAR-3 ovarian; 111% in the assay on HS 578T breast; 108% in the assay with NCI/ADR-RES ovarian.

Take `NC(=S)N/N=C(/c1ccccc1)c1ccccc1N`: the growth was 72.6% in the assay on RPMI-8226 leukemia; 64.7% in the assay with OVCAR-8 ovarian; 94.8% in the assay with OVCAR-5 ovarian; 78.5% in the assay with OVCAR-4 ovarian; 108% with SK-OV-3 ovarian; 40.1% in the assay on IGROV1 ovarian. The results for the growth in the assay on OVCAR-3 ovarian, in the assay on HS 578T breast and in the assay with NCI/ADR-RES ovarian were 50.7%, 97.2% and 74.2%, respectively.

Consider `COc1nccnn1`, for which the growth was 70.1% in the assay on RPMI-8226 leukemia; 111% in the assay with OVCAR-8 ovarian; 101% in the assay with OVCAR-5 ovarian; 101% in the assay on OVCAR-4 ovarian; 110% with SK-OV-3 ovarian; 118% with IGROV1 ovarian. Moreover, the growth with OVCAR-3 ovarian is 146%; with HS 578T breast it was 86.7%; in the assay with NCI/ADR-RES ovarian, 101%.

Regarding `CNC(=O)Nc1ccc(-c2nc(N3CCOCC3)nc3c2cnn3C2CCOCC2)cc1`, the growth is 8.13% (active) in the assay on RPMI-8226 leukemia; 0.163% (active) in the assay with OVCAR-8 ovarian; 1.59% (active) with OVCAR-5 ovarian; -27.6% (active) with IGROV1 ovarian; 1.45% (active) in the assay with OVCAR-3 ovarian; -24.9% (active) with HS 578T breast. Besides, in the assay with NCI/ADR-RES ovarian, the growth was 4.44% (active).

On to `COc1ccc(CNC(=O)COc2ccc(/C=N/Nc3nc4ccccc4s3)cc2)cc1`, for which the growth was 27.3% with RPMI-8226 leukemia; 22.3% with OVCAR-8 ovarian; 66.9% in the assay with OVCAR-5 ovarian; -37.5% (active) with OVCAR-4 ovarian; 28.8% in the assay on IGROV1 ovarian; 25.3% in the assay on OVCAR-3 ovarian. Also, the growth is 13.3% in the assay with HS 578T breast and 23.3% in the assay with NCI/ADR-RES ovarian.

Turning to `BrC(Br)(Br)c1cnc2ccccc2n1`, the growth is 41.8% in the assay on RPMI-8226 leukemia; 45.4% in the assay on OVCAR-8 ovarian; 60.3% in the assay on OVCAR-5 ovarian; 69.4% in the assay with SK-OV-3 ovarian; 51.9% with IGROV1 ovarian; -27.5% (active) with OVCAR-3 ovarian. The growth is 66.7% with HS 578T breast and 44.3% with NCI/ADR-RES ovarian.

In the case of `C1=C2CNCC3=Cc4ccc5ccccc5c4OC23Oc2c1ccc1ccccc21`, the growth with RPMI-8226 leukemia is 70.5%; with OVCAR-8 ovarian it was 53.9%; with OVCAR-5 ovarian, 70%; in the assay on IGROV1 ovarian, 39.9%; with OVCAR-3 ovarian, -19.1% (active); with HS 578T breast, 52.5%. Further, in the assay on NCI/ADR-RES ovarian, the growth is -21.4% (active).
